In the library only some 1.4% were active in any assay of this set; here they are far more common.
Mtb MenB inh – blocks the Mycobacterium tuberculosis MenB enzyme | P9WNP5 | MenB enzyme assay, absorbance read-out | inhibition, % (test concentration not listed) | 100,000 compounds, 0.43% hits | AID 540299; in the data active = inhibition above about 21%, passing the limit was not always enough
AID504770 – E. coli YBA685 growth inhibition, screen for V. cholerae RctB inhibitors; E. coli YBA685 rctB-dependent plasmid, OD600 growth, 3 h; stronger effect = lower value; z-score (no concentration beside the values); 130,000 compounds, 0.27% hits; in the data active = z-score below about -2, passing the limit was not always enough
PV pol inh – inhibitors of poliovirus RNA polymerase binding and polymerization; % elongation, % (compound at 16.7 µg/mL); poliovirus polymerase elongation, fluorescence polarization; stronger effect = lower value; AID 588519; 150,000 compounds, 0.66% hits; P03300; in the data active = % elongation below about 90%
Mtb MbtI inh – inhibitors of Mycobacterium tuberculosis siderophore enzyme MbtI | P9WFX0 | purified MbtI enzyme, fluorescence intensity read-out | inhibition, % (test concentration not listed) | 100,000 compounds, 0.89% hits; in the data active = inhibition mostly above about 56%, no sharp cut-off; inactive = mostly below about 77%
Target sequence (P9WFX0 whole entry, looked up): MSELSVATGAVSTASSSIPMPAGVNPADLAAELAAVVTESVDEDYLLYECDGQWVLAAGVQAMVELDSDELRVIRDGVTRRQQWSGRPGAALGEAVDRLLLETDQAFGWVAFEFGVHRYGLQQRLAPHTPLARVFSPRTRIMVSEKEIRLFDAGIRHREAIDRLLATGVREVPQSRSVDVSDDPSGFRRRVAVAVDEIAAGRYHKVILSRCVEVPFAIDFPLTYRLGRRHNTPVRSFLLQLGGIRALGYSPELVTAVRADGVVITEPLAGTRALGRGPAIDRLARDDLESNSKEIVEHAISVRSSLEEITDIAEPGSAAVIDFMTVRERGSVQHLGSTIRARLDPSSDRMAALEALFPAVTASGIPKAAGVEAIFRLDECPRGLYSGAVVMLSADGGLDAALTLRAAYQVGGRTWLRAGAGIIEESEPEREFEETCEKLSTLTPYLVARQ
Of the large screens only hits and unclear results are named; the others gave an inactive call.

CCN(CC)S(=O)(=O)c1ccc(Cl)c(C(=O)Oc2ccc(C)c(C)c2)c1	PV pol inh 45
O=C(NC(=S)c1ccccc1)C1CC1	Mtb MbtI inh 74
CN(C)c1ccc(NC(=O)c2ccccn2)cc1	none
Cc1cccc(N2CCN(c3cccc(C)c3)C2c2cccnc2)c1	none
CCC12CN3CCN(CC(C3)/C1=N\NC(=O)Nc1ccccc1)C2	none
ClCc1csc(Nc2ccccc2)n1	none (no result: Mtb MenB inh)
O=C(c1cccs1)C(O)c1cccs1 (centres undefined)	none (no result: Mtb MenB inh, PV pol inh)
Cc1cc2nc(-c3ccc(NC(=O)c4ccccc4F)cc3)oc2cc1C	PV pol inh 24 (no result: Mtb MenB inh, AID504770, Mtb MbtI inh)
Cn1c(=O)oc2cc(S(=O)(=O)N3CCC(C(=O)NCCc4ccccc4)CC3)ccc21	none
CC(C)(/C=N/N(Cc1ccccc1)c1ccccc1)CO	none
Cc1ccc(/C=N/NC(=O)CNc2cccc(C(F)(F)F)c2)o1	none (no result: PV pol inh)
CN(C)C=NC(=S)c1sccc1CSc1ccc(Cl)cc1	Mtb MbtI inh 74
COC(=O)Nc1ccc2c(c1)C(=O)NC2=O	none (no result: Mtb MenB inh, PV pol inh)
Cc1ccc(CNc2n[nH]c(=S)s2)cc1	none (no result: Mtb MenB inh, PV pol inh, Mtb MbtI inh)
O=C(N=C=S)c1ccc2ccccc2c1	PV pol inh 75
Cc1ccn(CCC(=O)O)n1	none
COC(=O)c1c(NC(=O)COc2ccc(OC)cc2)sc2c1CCCC2	none (no result: Mtb MenB inh, PV pol inh, Mtb MbtI inh)
CCCc1cc(C(=O)Nc2c(C)nn(Cc3ccc(C)cc3)c2C)no1	none (no result: Mtb MenB inh, AID504770, Mtb MbtI inh)
Nc1cc2ccccc2cc1C(=O)O	PV pol inh 52
CCCN(Cc1nnc(-c2ccco2)o1)C(=O)c1cccnc1SCc1c(C)noc1C	PV pol inh 89
N#Cc1cc2c(nc1SCC(N)=O)CCCC2=O	none (no result: Mtb MenB inh, PV pol inh, Mtb MbtI inh)
Clc1nc(Cl)nc(NCCC2=CCCCC2)n1	PV pol inh 78
O=S(=O)(c1ccc(-c2csc(-c3cccnc3)n2)cc1)N1CCCCC1	none (no result: Mtb MenB inh, PV pol inh, Mtb MbtI inh)
COc1ccc(OCC(=O)NCCO)cc1	Mtb MenB inh 34.6
CC(C)(C)Nc1n[nH]c(=S)s1	PV pol inh 76.0, Mtb MbtI inh 73.5
c1ccc(-c2nc(NC3CCCCC3)s[n+]2-c2ccccc2)cc1	Mtb MbtI inh 91 (no result: Mtb MenB inh)
CCN(CC)S(=O)(=O)c1ccc(Cl)c(C(=O)OC)c1	none
c1ccc(-c2csc(NC3CCCCC3)n2)cc1	PV pol inh 84
Cc1cc(C(=O)COC(=O)c2ccc3c(c2)NC(=O)CS3)c(C)n1Cc1cccs1	none
COc1cccc(N(Cc2nnc3n2CCCCC3)C(=O)Nc2ccccc2)c1	none (no result: Mtb MenB inh, AID504770, Mtb MbtI inh)
c1ccc(-c2nn3c(C4COc5ccccc5O4)nnc3s2)nc1 (centres undefined)	Mtb MbtI inh 57
CC(=O)c1cccc(NC(=O)c2oc3c(c2C)-c2nn(Cc4ccc(Cl)cc4)cc2CC3)c1	none (no result: Mtb MenB inh, AID504770, Mtb MbtI inh)
COc1cc(OCCN2CCOCC2)ccc1C1C(C#N)=C(N)Oc2nc(C(F)(F)F)[nH]c21 (centres undefined)	none (no result: Mtb MbtI inh)
S=c1[nH]nc(-c2ccncc2)n1C1CC1	Mtb MbtI inh 59.8 (no result: PV pol inh)
O=C(c1ccco1)n1c(=S)nc2ccccn21	PV pol inh 83.0 (no result: Mtb MbtI inh)
COc1ccc(N2CCN(S(=O)(=O)CCNC(=O)C3CC(=O)N(c4ccccc4)C3)CC2)cc1 (centres undefined)	none (no result: Mtb MenB inh, AID504770, Mtb MbtI inh)
CC(C)(C)N1CSC(=S)N(Cc2ccco2)C1	AID504770 -7.9
Cc1cccc(C(=O)Nc2nccs2)c1	AID504770 -3.1 (no result: Mtb MenB inh, PV pol inh, Mtb MbtI inh)
O=C(/C=C/c1ccccc1Cl)Nc1ncn[nH]1	PV pol inh 67.0 (no result: Mtb MbtI inh)
CC1CN(C)CC(C)C1(O)c1ccccc1 (centres undefined)	none (no result: Mtb MbtI inh)
O=C1CS/C(=N\S(=O)(=O)c2ccccc2)N1Cc1ccccc1	none
COc1ccc(C=C2C(=O)NC(=S)NC2=O)cc1	Mtb MbtI inh 97
NC(=O)C1CC(O)CN1c1nc(-c2cccnc2)nc2ccccc12 (centres undefined)	none
C=Cc1ccc2c(ccn2C(C)=O)c1	none
Cc1cc(C)c(NC(=O)C(=O)NCC(c2cccnc2)N2CCN(c3ccccc3F)CC2)c(C)c1 (centres undefined)	none (no result: Mtb MenB inh, AID504770, Mtb MbtI inh)
Fc1ccccc1C=Nc1cccc2ccccc12	none
COc1ccc2c(c1)Cc1sc(NC(=O)c3ccccc3C)nc1-2	PV pol inh 83 (no result: Mtb MenB inh, AID504770, Mtb MbtI inh)
CC(C)(C)c1ccccc1N1C(=O)C=CC1=O	none (no result: Mtb MenB inh, PV pol inh, Mtb MbtI inh)
CCOC(=O)c1c(NC(=O)/C(C#N)=C/c2ccc(OC)cc2)sc2c1CCC2	none (no result: Mtb MenB inh, AID504770, Mtb MbtI inh)
COc1ccc(CCNC(=O)CCCn2nc(C)n3ccnc3c2=O)cc1OC	none
O=C(Nc1sc2c(c1C(=O)Nc1cccc(Cl)c1)CCCC2)c1cccs1	PV pol inh 77 (no result: Mtb MenB inh, AID504770, Mtb MbtI inh)
O=C(Oc1ccccc1OC(=O)c1ccccc1)c1ccccc1	none

Source: PubChem BioAssay
